Screening data (PubChem BioAssay)
This is a sample that favours compounds with a hit; in the whole collection about 5.8% have one here.
uPA surface inh – qHTS for Inhibitors of Cell Surface uPA Generation; Potency, µM (doses to about 38.3 µM), inactives show top-dose activity change, negative = inhibition, most hits filed as inhibitors; cell surface uPA generation assay, qHTS; 330,000 compounds, 0.31% hits; active = well fitted inhibition curve with a large enough effect; inconclusive = small, poorly fitted or top-dose-only effect; inactive = no such curve, though single readings can be large or run the other way; tested in mouse RAW 264.7 cells; note: potency is the fitted concentration of half-maximal effect; % is set by controls: 0 for no effect and ±100 for the full control effect; nearly all actives have a fitted effect of over 55% in size
VP16 counter – VP16 counterscreen qHTS for inhibitors of ROR gamma transcriptional activity. Drosophila S2 Gal4-VP16 UAS-luciferase, luminescence, 20 h. Potency, µM (doses to about 53.6 µM), for the others: at the highest dose activity, negative = inhibition, hits mostly inhibitors. 310,000 compounds, 3.5% hits. AID 2546, 2010;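 note: Gal4-VP16 expression switched on by copper sulfate through the metallothionein promoter; potency is the fitted concentration of half-maximal effect; % is set by controls: 0 for no effect and ±100 for the full control effect; nearly all actives have a fitted effect of over 50% in size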
TRPV1 potentiator – HTS Assay for Compounds that Act as Potentiators of the Vanilloid Receptor 1; Transient receptor potential cation channel subfamily V member 1 (Homo sapiens), Q8NER1; TRPV1-expressing cells, Fluo-8 calcium influx, capsaicin EC20 potentiation; potentiation, % at 8.33 µM; 320,000 compounds, 0.02% hits; AID 540277, 2011; in the data active = potentiation above about 80%; inconclusive = between about 30% and that limit; note: 0% is about no effect
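TRPV1-expressing cells were cultured overnight at 35.5C and loaded with Fluo-8 calcium dye for 40 to 90 min at room temperature. After a 10 s baseline, compound was added and calcium influx was read kinetically for 3 min (ex 480/em 520 nm).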
TRPV1 agonist – HTS Assay for Compounds that Act as Agonists of the Vanilloid Receptor 1; TRPV1-expressing cells, Fluo-8 calcium influx, agonist mode; Transient receptor potential cation channel subfamily V member 1 (Homo sapiens), Q8NER1; activation, % at 8.33 µM; 320,000 compounds, 0.19% hits; in the data active = activation above about 80%; inconclusive = between about 30% and that limit; note: 0% is about no effect
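Fluo-8 calcium influx in TRPV1-expressing cells, kinetic read (ex 480/em 520 nm). Compound added and read 3 min for agonist activity, followed by capsaicin at EC20 final and 2 min further read for enhancement.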
RORg inh – qHTS for inhibitors of ROR gamma transcriptional activity | Drosophila S2 Gal4-RORgamma UAS-luciferase reporter, 20 h | 310,000 compounds, 5.4% hits | Nuclear receptor ROR-gamma (Mus musculus), P51450 | Potency, µM (highest dose often 53.6 µM), without a hit: at the top dose activity change, negative = inhibition, usual class: inhibitors; note: potency is the fitted concentration of half-maximal effect; % is set by controls: 0 for no effect and ±100 for the full control effect; nearly all actives have a fitted effect of over 60% in size
Target sequence (P51450 whole entry, looked up, the tested form may be a part): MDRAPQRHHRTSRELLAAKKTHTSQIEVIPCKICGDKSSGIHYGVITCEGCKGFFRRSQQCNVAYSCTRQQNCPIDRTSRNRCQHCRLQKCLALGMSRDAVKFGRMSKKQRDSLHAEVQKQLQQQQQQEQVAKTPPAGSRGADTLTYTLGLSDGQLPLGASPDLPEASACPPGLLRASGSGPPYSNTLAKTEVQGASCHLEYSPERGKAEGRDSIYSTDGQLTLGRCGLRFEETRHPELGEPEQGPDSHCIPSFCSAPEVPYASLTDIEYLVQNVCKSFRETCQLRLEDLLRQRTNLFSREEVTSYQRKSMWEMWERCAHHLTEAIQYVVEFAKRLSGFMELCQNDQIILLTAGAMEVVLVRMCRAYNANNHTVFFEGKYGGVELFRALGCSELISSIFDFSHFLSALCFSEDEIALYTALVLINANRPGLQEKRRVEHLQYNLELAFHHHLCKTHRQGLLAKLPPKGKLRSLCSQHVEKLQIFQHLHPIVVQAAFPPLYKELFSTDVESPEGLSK
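Drosophila Schneider cells stably carrying a metallothionein-driven Gal4 DBD–ROR gamma fusion and a UAS-Photinus luciferase reporter were exposed to compound for 1 hr, then induced with copper sulfate (700 uM final) for 20 hr at ambient temperature before luminescence reading.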
Starred values were filed as active, the others as inactive; ? = inconclusive; . = no result given; ! = a repeat was not active; [ ] = another dose, or the depositor's remark. Unless noted, calls come from the whole dose curve; as a rule, active = well fitted curve in the direction sought with a large enough effect; inconclusive = small, poorly fitted or top-dose-only effect, or another doubt; inactive = no such curve, though single readings can be large; an effect the other way counts as inactive or inconclusive.

SMILES	uPA surface inh	VP16 counter	TRPV1 potentiator	TRPV1 agonist	RORg inh
c1cncc(Nc2nc(-c3cccs3)cs2)c1	.	-0.3%	-15.4	?	?
Cc1ccc(-n2nc(C)cc2Nc2ncc(Cl)cc2Cl)cc1	1.3%	?	-5.6	-0.3	-35.2%
CC(C)CNC(=O)c1cccc(Cn2cc(Cl)cn2)c1	-0.4%	13.7%	-5.5	10.1	26.5%
CCCOc1ccc(C(=O)NC(=S)Nc2nc3ccccc3s2)cc1	3.4%	?	10.6	3.1	0.794µM*
Cc1ccc(OCc2n[nH]c(=S)n2N)cc1C	3.8%	4.3%	-15.1	11.6	7.94µM*
Cc1cc(C(=O)COC(=O)c2ccccc2O)c(C)n1Cc1cccs1	.	7.08µM*	-11.2	21.9	3.55µM*
COc1ccccc1-c1noc(CCCC(=O)NC2CCCC2)n1	3.3%	4.2%	26.4	1.1	-5.8%
CC(C)(C)Sc1ccc2nc3c(n2c1)CCCC3	-4.3%	11.2µM*	-11.6	?	3.98µM*
CCN(CC)c1ccc(/C=N/NC(=O)c2nnn(-c3nonc3N)c2C(C)C)c(O)c1	-0.6%	5.01µM*	-16.1	0.7	3.55µM*
C[C@@H]1C=CC(=O)O[C@@H]1c1ccc(C(F)(F)F)cc1	.	2.8%	-8.3	4.5	?
O=C(/C=C/c1cccc(F)c1)c1ccc(N2CCOCC2)cc1	-0.2%	22.4µM*	-6.0	?	?
Cn1c(/C=N/c2nc3ccccc3[nH]2)nc2ccccc21	-8.7%	?	-2.2	2.1	17.8µM*
Cc1ccc(Nc2nc(-c3ccccc3)cs2)nc1	10µM*	?	-14.7	?	?
CC(=O)c1ccc(N/C=C\C(=O)c2ccc(C)cc2)cc1	1.9%	-6.1%	9.3	0.3	-33.5%
CCOC(=O)N1CCN(C(=S)NC(=O)c2cncc(Br)c2)CC1	-16.6%	2.51µM*	1.9	-3.3	1.12µM*
CC(C)(C)NC(=O)/C(=C\C=C\c1ccccc1)NC(=O)c1ccc([N+](=O)[O-])cc1	-2.8%	-29.1%	5.8	-1.0	8.8%
COc1cccc(/C=N/NC(=O)Cn2nc(C)c([N+](=O)[O-])c2C)c1O	-6.2%	0.794µM*	-10.4	-0.3	0.355µM*
Cc1sc(NC(=O)c2ccccc2)c(C(c2ccc(Cl)cc2)N2CCN(CCO)CC2)c1C (configuration not stated)	-15.0%	22.4µM*	7.2	-6.7	?
Cc1ccc(C(=O)/C=C/Nc2cccc(O)c2)cc1	?	1µM*	-6.6	11.6	2.24µM*
c1ccc(-c2ccc(-c3ccccn3)nn2)nc1	.	8.91µM*	-3.7	1.3	5.62µM*
O=C(CC1CCCC1)Nc1nc2ccccc2[nH]1	-4.5%	?	6.0	1.6	8.91µM*
O=C(CCc1ccc(Oc2cc([N+](=O)[O-])cc([N+](=O)[O-])c2)cc1)N1CCCCC1	2.1%	12.6µM*	-7.9	-4.3	?
O=C(CC1S/C(=N/N=C/c2ccco2)NC1=O)Nc1ccccc1 (configuration not stated)	-1.0%	-15.8%[10 µM]	?	-4.6	-42.9%
O=C(O)CCC(=O)NNC(=O)c1ccc([N+](=O)[O-])cc1	-2.0%	-1.2%	-11.2	2.8	-12.3%
Cc1cc(C)c(NC(=S)N(CCN(C)C)Cc2cccs2)c(C)c1	1.3%	-9.4%[10 µM]	29.6	-4.9	16.9%
SMILES	uPA surface inh	VP16 counter	TRPV1 potentiator	TRPV1 agonist	RORg inh
O=S(=O)(NCc1ccccn1)c1cc(C(F)(F)F)ccc1Cl	?	?	11.9	-6.9	7.08µM*
CCCC[n+]1ccn(C2=C([O-])c3ccccc3C(=O)/C2=N\S(=O)(=O)c2ccc(Br)cc2)c1	-6.8%	?	-5.6	12.7	-43.2%
CCn1c(-c2cc(OC)c(OC)c(OC)c2)n[nH]c1=S	0.3%	18.9%	3.2	-1.8	?
O=C(NNC(=S)NC(=O)c1ccccc1[N+](=O)[O-])c1ccccc1[N+](=O)[O-]	9.4%	7.4%	-1.4	-0.6	-26.9%
Cc1cccc(OCCN2CSC(=S)N(C)C2)c1	-8.3%	14.1µM*	-5.7	-0.1	12.6µM*
N#CCCNS(=O)(=O)c1ccc(C(=O)OCCCOC(=O)c2ccc(S(=O)(=O)NCCC#N)cc2)cc1	3.6%	17.8µM*	?	-0.2	11.2µM*
S=c1nc(NCCc2ccccc2Cl)c2ccccc2[nH]1	2.5%	6.31µM*	4.8	15.7	1.58µM*
CC(C)C[C@@H](CC(=O)N[C@H](CC(=O)N[C@@H]1CCNC[C@H]1C(=O)N[C@H](CC(=O)N[C@@H](CCC(=O)O)CC(=O)O)CC(C)C)C(C)C)NC(=O)[C@@H]1CNCC[C@H]1N	.	3.8%	.	.	-14.7%
CC(C)Oc1ccc(Cc2cnc(=S)[nH]c2N)cc1	17.2%	-23.8%	-2.2	-1.5	11.2µM*
CC1(c2ccccc2Cl)NC(=O)N(CC(=O)Nc2ccc3c(c2)OCO3)C1=O (configuration not stated)	.	-4.5%	-0.4	-0.1	15.2%
O=C(CSc1nnc(COc2ccccc2)o1)N1CCOCC1	6.4%	-4.7%	-7.2	3.6	0.112µM*
CCNC(=O)c1ccccc1SCC(=O)Nc1ccc(F)cc1	-0.9%	-4.3%	?	5.5	?
COc1ccc(-c2cc(C(=O)c3c(N)n(C)c(=O)n(C)c3=O)c3ccccc3n2)cc1	1.41µM*	11.2µM*	7.5	2.8	14.1µM*
CC(O)COC(C)(C)C (configuration not stated)	.	-18.2%	.	.	2.9%
COc1cccc(-c2csc(N3CCN(C(=S)Nc4ccccc4C)CC3)n2)c1	-11.8%	?	-4.7	2.3	7.08µM*
COC(=O)N[C@@H](/C=C/c1ccccc1)C[N+](=O)[O-]	.	-1.7%	.	.	-2.7%
COc1ccccc1Nc1nc(N)nc(CN2CCN(c3ccccc3F)CC2)n1	-4.2%	7.94µM*	5.7	-5.2	1.78µM*
CC[C@]1(O)C[C@@H]2CN(CCc3c([nH]c4ccccc34)[C@](C(=O)OC)(c3cc4c(cc3OC)N(C)[C@H]3[C@](O)(C(=O)OC)[C@@H](C(=O)OC)[C@@]5(CC)C=CCN6CC[C@@]43[C@@H]65)C2)C1	.	?	.	.	44.5%
COc1ccccc1NCC(=O)N/N=C/c1sccc1C	-4.0%	?	3.9	-0.6	?
Clc1ccc(C2CC(c3cccs3)n3ncnc3N2)c(Cl)c1 (configuration not stated)	1.3%	?	2.3	2.3	11.2µM*
Cc1cc(C#N)c2ccccc2n1	-5.4%	7.0%	14.7	-1.1	-9.7%
CCc1cc[n+](-c2nc3ccccc3nc2[N-]S(=O)(=O)c2ccc(Br)s2)cc1	2.3%	?	11.7	3.4	-26.1%
